PubChem BioAssay AID540299 (ICCB-Longwood Screening Facility, Harvard Medical School, 2011)
Out of some 100,000 compounds screened, about 440 (0.44%) were called active. Only a selection was taken, and actives are over-represented in it overall. Unmarked numbers belong to inactive results. Rule as the data show it: active = inhibition above about 21% (passing the limit was not always enough); inactive = the rest.

Each compound was assayed against 1,4-dihydroxy-2-naphthoyl-CoA synthase (Mycobacterium tuberculosis (strain ATCC 25618 / H37Rv)) (UniProt P9WNP5) (assay: M. tuberculosis MenB inhibitors, primary screen, biochemical, absorbance (AID 540299)). Conditions: MenB enzyme assay, absorbance read-out; active compounds read high; concentration not given here.
Chain of 1,4-dihydroxy-2-naphthoyl-CoA synthase (Mycobacterium tuberculosis (strain ATCC 25618 / H37Rv)) (P9WNP5 whole entry, looked up): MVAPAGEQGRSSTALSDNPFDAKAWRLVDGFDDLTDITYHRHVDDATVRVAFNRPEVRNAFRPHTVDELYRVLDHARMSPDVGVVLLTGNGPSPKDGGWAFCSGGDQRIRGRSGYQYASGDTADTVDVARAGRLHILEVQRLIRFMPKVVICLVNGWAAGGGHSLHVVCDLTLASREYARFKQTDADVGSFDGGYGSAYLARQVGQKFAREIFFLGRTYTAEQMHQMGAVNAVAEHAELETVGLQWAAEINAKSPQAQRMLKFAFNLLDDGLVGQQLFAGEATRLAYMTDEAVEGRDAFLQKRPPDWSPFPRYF
`COc1ccc(S(=O)(=O)N(C)C)cc1` gave an inhibition of -20.5%. Compound `CCNc1nnc(-c2ccc(C)cc2)s1` has an inhibition of -8.94%. For `CCc1cc(CC)c(CO)c(CC)c1/C=N/O`, the inhibition was -27%. With `O=C(O)CC(c1ccccc1)c1cc(Cl)ccc1O` (stereo not drawn) the inhibition was 2.19%. `CC1CCNC(c2cccn2C)CC1` (stereo not drawn) showed an inhibition of -2.11%. `CCn1c(SCc2cc(=O)n3ccsc3n2)nnc1-c1cccs1` gave an inhibition of 9.46%. Work on `Cc1cc(C)nc(N2CCCC(C)C2)n1` (stereo not drawn) yielded an inhibition of -26.5%. In the case of `CCNC(=S)N1CCn2cccc2C1c1cccs1` (stereo not drawn), the inhibition is reported as -29%. With `COc1ccc(CNCC(O)c2nnn(C)n2)cc1OC` (stereo not drawn) the inhibition was -32.7%. For `O=C(On1c(-c2ccccc2)nc2ccccc2c1=O)c1cccc(C(F)(F)F)c1`, the inhibition was 11.4%. `Cc1cccc(-n2nnnc2SCC(=O)c2c[nH]c3ccccc23)c1` gave an inhibition of -3.22%. Work on `COc1cccc2c(C)nc(NC3=NCN(CC4CCCO4)CN3)nc12` (stereo not drawn) yielded an inhibition of -8.02%. `CCOC(=O)c1cnc2cc(C(F)(F)F)ccc2c1N1CCCCCC1` showed an inhibition of -32.7%. In the case of `O=C(O)CSc1nnc(COc2ccc(Cl)cc2)n1-c1ccc(Br)cc1`, the inhibition is reported as -31.3%. `CCN(c1ccccc1)S(=O)(=O)c1cccc(C(=O)O)c1` showed an inhibition of -9.9%. In the case of `Fc1ccc(C=Nc2ccc3c(c2)OCO3)cc1`, the inhibition is reported as 10.6%. Work on `C=CCSc1nnc(NC(=O)CSc2nc(C)cc(=O)[nH]2)s1` yielded an inhibition of -17%. `CC(NCCN1CCOCC1)C(=O)NC1CCCCC1` (stereo not drawn) was tested, and the inhibition was 35.5% (active). `Fc1ccc(CNCc2ccccn2)cc1` showed an inhibition of -6.84%. `CCOc1ccc(CN(C)C(C)c2nnc(-c3ccc(C)cc3)o2)cc1` (stereo not drawn) was tested, and the inhibition was -8.7%. Work on `O=C1CC2NCCc3cccc1c32` (stereo not drawn) yielded an inhibition of -9.34%. `CN1C(=O)CS/C1=C\C(=O)c1cccs1` was tested, and the inhibition was -16.1%. In the case of `COC(=O)Cc1cnc(NC(=O)CSc2nc(C(C)C)cc(=O)[nH]2)s1`, the inhibition is reported as -54%. Work on `O=C(CCn1c(=O)c2cccn2c2ccc(F)cc21)NC1CCCCC1` yielded an inhibition of -14.7%. In the case of `COc1ccccc1COCC(O)CN1CCC(=O)CC1` (stereo not drawn), the inhibition is reported as -22.7%. `C1CCC(NC2CCCC2)C1` showed an inhibition of -21.1%. `S=C(NC1CCCCC1)NN1CCOCC1` was tested, and the inhibition was -1.62%. `Cc1nc2ccc(NC(=O)CC(C)(C)C)cc2s1` gave an inhibition of -7.18%. `CCN1C(=O)C2C(c3cccs3)NC(C)(C(=O)OC)C2C1=O` (stereo not drawn) showed an inhibition of 15.1%. `Cc1cc(NC(=O)[C@H](C)NC(=O)c2ccco2)ccc1Br` was tested, and the inhibition was 0.245%. In the case of `N#Cc1nc(NC(=O)c2cc(-c3cccs3)nc3ccccc23)[nH]c1C#N`, the inhibition is reported as -0.59%. For `CCO/C(C)=N\Oc1nc2nonc2nc1O/N=C(/C)OCC`, the inhibition was 28.8% (active). In the case of `O=S1(=O)CCC(NC2CCCCC2)C1` (stereo not drawn), the inhibition is reported as 49.9% (active). With `N#CSc1ccc(N)c(Br)c1` the inhibition was 24.6% (active). Work on `C(=C\c1ccccc1)/CNCCCN1CCOCC1` yielded an inhibition of -52.5%. In the case of `C=CCn1c(=NC(C)=O)sc2cc(F)ccc21`, the inhibition is reported as -10.2%. For `COc1cccc2c1C(=O)C1C(O)=C3C(=C(O)C1C2=O)C[C@@](O)(C(=O)CO)C[C@@H]3OC1CC(N)C(O)C(C)O1` (stereo partly drawn), the inhibition was 4.12%. With `CC1Sc2nnc(-c3ccc(OC(F)F)cc3)n2N=C1c1ccc(NS(C)(=O)=O)cc1` (stereo not drawn) the inhibition was -9.43%. `COc1ccc(C2NNC(=S)S2)cc1` (stereo not drawn) was tested, and the inhibition was 1.67%. Work on `CCN1C(=O)C(C(=O)NC(C)c2ccccc2)C2CC1(C)Oc1ccccc12` (stereo not drawn) yielded an inhibition of 25.7%. Work on `N#CC1=C(N)/C(=C\c2ccc(Cl)c(Cl)c2)SC1=N` yielded an inhibition of -31%. For `COc1cc(CNC(=O)c2ccc(N(C)C)cc2)cc(OC)c1OC`, the inhibition was -9.81%. With `COc1ccc(Cc2nnc3n2N=C(N)CS3)cc1` the inhibition was 8.07%. Work on `CC(C)(C)c1ccc(OCc2nnc(SCC(N)=O)n2-c2ccccc2)cc1` yielded an inhibition of -20.4%. With `CC(C)c1cc(C(=O)O)on1` the inhibition was 31.1% (active). For `COc1ccc(-c2noc(CC(=O)N(C(C)C)C3CCCCC3)n2)cc1`, the inhibition was -38.9%. For `NCCN1C(=O)S/C(=C/c2cccs2)C1=O`, the inhibition was -14.2%. Work on `CC1CC(Nc2ncnc3c2cnn3C)CC(C)(C)C1` (stereo not drawn) yielded an inhibition of -4.06%. `CC1(C)CC(=O)C2=C(C1)N=C1SCCC(=O)N1C2c1ccc(Br)cc1` (stereo not drawn) was tested, and the inhibition was -1.14%. `COCCN=c1scc(-c2ccco2)n1/N=C/c1ccc(OC)cc1` gave an inhibition of -60.5%. For `O=CN/N=C/c1cn(-c2cccs2)nc1-c1ccccc1`, the inhibition was -3.73%. With `Oc1ccc(SSc2ccc(O)cc2)cc1` the inhibition was 40.7% (active). `COC(=O)c1c(NC(=O)CCN2CCOCC2)sc2c1CCCC2` was tested, and the inhibition was -12.6%. `Cc1cc(C)n(CC(O)CNCc2ccco2)n1` (stereo not drawn) showed an inhibition of -21.2%. `O=S(=O)(c1cccs1)N(c1ccccc1)C(F)F` showed an inhibition of 9.14%. Work on `O=C(COC(=O)c1ccc(S(=O)(=O)N2CCOCC2)cc1)Nc1ncc(Cl)cc1Cl` yielded an inhibition of 3.48%. Work on `CC(Oc1ccccc1)c1nn2c(-c3cccnc3)nnc2s1` (stereo not drawn) yielded an inhibition of -64.7%. `CCOC(=O)N1CCC(NC(=O)Cn2nc(Cc3cccnc3)c3ccccc3c2=O)CC1` gave an inhibition of 13.3%. For `CC1CC(C)CN(C(=O)COC(=O)c2ccccc2NC(=O)c2ccco2)C1` (stereo not drawn), the inhibition was 9.45%. `Cc1noc2nc(C(F)(F)F)cc(C(F)(F)F)c12` gave an inhibition of -1.29%. In the case of `CCCN(CCC)C(=O)c1cc(-c2ccccc2)n[nH]1`, the inhibition is reported as 2.47%. Work on `COc1ccc(C(=O)NNc2nnc(C(C)(C)C)c(=O)n2N)cc1` yielded an inhibition of 1.4%. Work on `COc1ccc(-c2nn(C)c3ccccc23)cc1` yielded an inhibition of 4.51%.
